# Source: PubChem BioAssay (NCATS)
# Where “and” joins values, the source holds several entries; their conditions need not be identical. Equal values may be shown once. Results filed as inconclusive are left out. Entries that show only a call come without a potency. Calls of active or inactive are those of the source. Unless noted, the call rests on the fitted dose curve; in most records, active means well fitted curve in the direction sought with a large enough effect; inconclusive means small, poorly fitted or top-dose-only effect, or another doubt; inactive means no such curve, though single readings can be large; an effect the other way counts as inactive or inconclusive.
# Columns and labels:
# [1] = Primary qHTS for small molecule stabilizers of the endoplasmic reticulum resident proteome: Secreted ER Calcium Modulated Protein (SERCaMP) assay (AID 1508630)
# Method in brief: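 GLuc-SERCaMP-expressing SH-SY5Y cells, pretreated 16 h with compound, are challenged with thapsigargin to empty ER calcium stores; after 4 h, coelenterazine is added directly to the medium and luminescence is imaged.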
# Papain (Carica papaya) = Papain (Carica papaya) (UniProt P00784); assay: Primary qHTS assay for inhibitors of the protease papain (AID 1645873);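 further: papain turnover of Z-FR-AMC read as the AMC fluorescence gain over 10 min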
# Chain of Papain (Carica papaya) (P00784 whole entry, looked up): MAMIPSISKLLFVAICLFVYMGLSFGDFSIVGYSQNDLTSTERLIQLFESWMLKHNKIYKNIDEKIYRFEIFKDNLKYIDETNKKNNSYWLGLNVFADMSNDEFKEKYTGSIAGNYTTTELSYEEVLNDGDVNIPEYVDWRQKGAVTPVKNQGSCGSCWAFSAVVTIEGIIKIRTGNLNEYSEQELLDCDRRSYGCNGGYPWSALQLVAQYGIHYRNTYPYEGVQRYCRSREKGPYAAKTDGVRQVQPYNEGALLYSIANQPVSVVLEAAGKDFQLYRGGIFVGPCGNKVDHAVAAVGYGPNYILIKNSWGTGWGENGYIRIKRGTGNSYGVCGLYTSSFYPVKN
# [2] = target: Catechol O-methyltransferase (Homo sapiens) (UniProt P21964); assay: Confirmatory Screen for Target Class Profiling of Small Molecule Inhibitors of Methyltransferases (AID 1745852; calls by dose curve; further: potency means the concentration at half of the fitted maximal effect); settings: MTase-Glo luminescence, SAH detection, recombinant enzyme; measured here: COMT max response; stronger effect = lower value
# Chain of Catechol O-methyltransferase (Homo sapiens) (P21964 whole entry, looked up): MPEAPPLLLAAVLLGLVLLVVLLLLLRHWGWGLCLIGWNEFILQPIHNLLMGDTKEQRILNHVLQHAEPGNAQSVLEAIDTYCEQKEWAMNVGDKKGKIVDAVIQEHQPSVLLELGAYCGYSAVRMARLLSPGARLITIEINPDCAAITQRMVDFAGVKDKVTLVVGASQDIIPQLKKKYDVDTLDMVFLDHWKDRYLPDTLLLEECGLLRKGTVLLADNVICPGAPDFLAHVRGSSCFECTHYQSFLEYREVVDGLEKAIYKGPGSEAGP
# [3] = target: Guanidinoacetate N-methyltransferase (Homo sapiens) (UniProt Q14353); assay: as above; settings: MTase-Glo luminescence, SAH detection, recombinant enzyme; activity change, negative = inhibition: at 57.3 µM (top of the series) unless noted
# [4] = target: Nicotinamide N-methyltransferase (Homo sapiens) (UniProt P40261); assay: as above; settings: MTase-Glo luminescence, SAH detection, recombinant enzyme; measured here: NNMT max response; stronger effect = lower value
# Chain of Nicotinamide N-methyltransferase (Homo sapiens) (P40261 whole entry, looked up): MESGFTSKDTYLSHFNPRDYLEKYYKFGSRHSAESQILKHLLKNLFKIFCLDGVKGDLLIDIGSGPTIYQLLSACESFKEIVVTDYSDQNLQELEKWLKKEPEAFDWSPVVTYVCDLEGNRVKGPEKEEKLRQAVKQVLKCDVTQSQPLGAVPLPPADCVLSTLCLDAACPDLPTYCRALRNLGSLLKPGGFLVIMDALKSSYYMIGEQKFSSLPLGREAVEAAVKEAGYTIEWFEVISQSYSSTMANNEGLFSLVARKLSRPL
# [5] = target: Phenylethanolamine N-methyltransferase (Homo sapiens) (UniProt P11086); assay: as above; settings: MTase-Glo luminescence, SAH detection, recombinant enzyme; measured here: PNMT max response; stronger effect = lower value
# Chain of Phenylethanolamine N-methyltransferase (Homo sapiens) (P11086 whole entry, looked up): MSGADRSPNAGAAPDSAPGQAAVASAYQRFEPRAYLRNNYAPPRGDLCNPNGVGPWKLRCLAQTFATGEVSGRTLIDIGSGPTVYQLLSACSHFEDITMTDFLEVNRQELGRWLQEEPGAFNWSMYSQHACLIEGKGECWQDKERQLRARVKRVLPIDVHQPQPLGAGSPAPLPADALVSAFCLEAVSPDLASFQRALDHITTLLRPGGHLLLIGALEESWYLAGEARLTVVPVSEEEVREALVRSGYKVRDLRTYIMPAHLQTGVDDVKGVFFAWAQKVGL
# [6] = target: N-terminal Xaa-Pro-Lys N-methyltransferase 1 (Homo sapiens) (UniProt Q9BV86); assay: Confirmatory qHTS for Inhibitors of N-terminal methyltransferase 1 (NTMT1): MTaseGlo Assay (AID 1645874); further: potency means the concentration at half of the fitted maximal effect; nearly all actives have a fitted effect of over 65% in size
# Chain of N-terminal Xaa-Pro-Lys N-methyltransferase 1 (Homo sapiens) (Q9BV86 whole entry, looked up): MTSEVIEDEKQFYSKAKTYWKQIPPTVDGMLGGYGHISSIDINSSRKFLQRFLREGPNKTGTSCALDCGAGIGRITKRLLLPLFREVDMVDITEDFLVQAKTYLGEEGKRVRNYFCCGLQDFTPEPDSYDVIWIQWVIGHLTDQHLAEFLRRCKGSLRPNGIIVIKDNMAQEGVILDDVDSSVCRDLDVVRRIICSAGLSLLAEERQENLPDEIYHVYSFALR
# Method in brief: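 Preincubation of NTMT1 (125 nM) plus SAM (100 uM) with test compounds lasted 15 min; methylation of 1 uM SPKRIA then proceeded 30 min in the dark at room temperature. Luciferase signal reported SAH produced.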
# [7] = target: Cytochrome P450 2C9 (Homo sapiens) (UniProt P11712); assay: Cytochrome P450 family 2 subfamily C member 9 (CYP2C9) small molecule antagonists: luciferase biochemical (cell-free) qHTS assay (AID 1645842; active means well fitted curve in the direction sought with a large enough effect in the repeat runs; an effect the other way counts as inactive or inconclusive; further: nearly all actives have a fitted effect of over 55% in size; further: potency means the concentration at half of the fitted maximal effect)
# Chain of Cytochrome P450 2C9 (Homo sapiens) (P11712 whole entry, looked up): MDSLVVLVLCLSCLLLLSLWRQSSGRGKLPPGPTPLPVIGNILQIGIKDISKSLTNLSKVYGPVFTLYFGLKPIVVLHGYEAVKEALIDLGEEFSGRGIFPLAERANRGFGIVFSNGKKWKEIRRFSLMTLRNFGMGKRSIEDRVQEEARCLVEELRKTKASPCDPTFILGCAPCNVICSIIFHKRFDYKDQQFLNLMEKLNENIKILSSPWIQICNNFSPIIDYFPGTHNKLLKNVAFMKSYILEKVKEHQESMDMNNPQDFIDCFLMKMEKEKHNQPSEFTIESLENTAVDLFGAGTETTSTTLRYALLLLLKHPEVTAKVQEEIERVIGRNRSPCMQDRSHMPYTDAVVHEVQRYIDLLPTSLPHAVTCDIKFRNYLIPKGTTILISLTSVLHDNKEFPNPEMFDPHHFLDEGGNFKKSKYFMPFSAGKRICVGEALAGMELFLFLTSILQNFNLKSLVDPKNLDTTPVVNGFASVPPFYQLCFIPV
# Method in brief: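 Luminescence, after 20 min with luciferin detection reagent, reflected CYP2C9 turnover during a 1 h NADPH-driven reaction at 37C. Enzyme-substrate mix contained 0.4% bovine serum albumin and was preincubated with compound 10 min at room temperature.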
# [8] = A High-Content qHTS Against Drug Library for the Identification of Small Molecules that Inhibit DYT1 Early Onset Primary Dystonia-Associated Cell Pathology (AID 1645839; calls by dose curve)
# Method in brief: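 Readout: %pathology, the punctate EGFP-TorsinA distribution from imaging, as the primary channel and cell count as the toxicity counterscreen. HEK293 Flp-In cells expressing delE TorsinA were induced with tetracycline and treated with compound for 48 h.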
# [9] = target: Rap guanine nucleotide exchange factor 3 (Homo sapiens) (UniProt O95398); assay: Confirmatory qHTS for agonist of cAMP-regulated guanine nucleotide exchange factor 3 (EPAC1) (AID 1645881);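 further: EPAC1 catalysed release of BODIPY-GDP from Rap1B seen as fluorescence loss; nearly all actives have a fitted effect of over 75% in size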
# Chain of Rap guanine nucleotide exchange factor 3 (Homo sapiens) (O95398 whole entry, looked up): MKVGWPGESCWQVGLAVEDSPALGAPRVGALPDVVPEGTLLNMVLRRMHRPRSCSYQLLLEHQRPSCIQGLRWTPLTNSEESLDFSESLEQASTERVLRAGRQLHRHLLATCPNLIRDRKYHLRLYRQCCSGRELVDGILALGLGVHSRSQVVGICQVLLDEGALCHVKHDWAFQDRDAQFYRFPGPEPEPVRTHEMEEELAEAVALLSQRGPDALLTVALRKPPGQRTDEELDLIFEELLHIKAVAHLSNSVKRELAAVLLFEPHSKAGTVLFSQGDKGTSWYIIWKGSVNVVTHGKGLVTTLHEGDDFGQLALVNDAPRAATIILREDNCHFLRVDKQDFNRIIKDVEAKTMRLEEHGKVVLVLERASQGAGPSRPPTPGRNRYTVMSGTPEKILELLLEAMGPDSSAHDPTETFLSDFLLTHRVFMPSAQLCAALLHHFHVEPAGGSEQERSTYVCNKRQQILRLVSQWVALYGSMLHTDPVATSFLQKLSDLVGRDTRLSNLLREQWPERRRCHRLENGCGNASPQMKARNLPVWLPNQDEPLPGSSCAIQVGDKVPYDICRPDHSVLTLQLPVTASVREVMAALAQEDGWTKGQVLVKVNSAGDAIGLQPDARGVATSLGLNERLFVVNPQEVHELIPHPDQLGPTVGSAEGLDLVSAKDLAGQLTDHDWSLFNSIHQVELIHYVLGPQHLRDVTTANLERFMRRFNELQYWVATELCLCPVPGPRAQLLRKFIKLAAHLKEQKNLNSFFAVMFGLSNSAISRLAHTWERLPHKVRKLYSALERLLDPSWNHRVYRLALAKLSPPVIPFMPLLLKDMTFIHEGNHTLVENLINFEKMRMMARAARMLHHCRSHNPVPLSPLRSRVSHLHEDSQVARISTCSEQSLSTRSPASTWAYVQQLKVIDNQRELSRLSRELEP
# [10] = target: Rap guanine nucleotide exchange factor 4 (Homo sapiens) (UniProt Q8WZA2); assay: Confirmatory qHTS for agonist of cAMP-regulated guanine nucleotide exchange factor 4 (EPAC2) (AID 1645884);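 further: nucleotide exchange releases bodipy-GDP from Rap1 and this lowers its fluorescence; nearly all actives have a fitted effect of over 65% in size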
# Chain of Rap guanine nucleotide exchange factor 4 (Homo sapiens) (Q8WZA2 whole entry, looked up): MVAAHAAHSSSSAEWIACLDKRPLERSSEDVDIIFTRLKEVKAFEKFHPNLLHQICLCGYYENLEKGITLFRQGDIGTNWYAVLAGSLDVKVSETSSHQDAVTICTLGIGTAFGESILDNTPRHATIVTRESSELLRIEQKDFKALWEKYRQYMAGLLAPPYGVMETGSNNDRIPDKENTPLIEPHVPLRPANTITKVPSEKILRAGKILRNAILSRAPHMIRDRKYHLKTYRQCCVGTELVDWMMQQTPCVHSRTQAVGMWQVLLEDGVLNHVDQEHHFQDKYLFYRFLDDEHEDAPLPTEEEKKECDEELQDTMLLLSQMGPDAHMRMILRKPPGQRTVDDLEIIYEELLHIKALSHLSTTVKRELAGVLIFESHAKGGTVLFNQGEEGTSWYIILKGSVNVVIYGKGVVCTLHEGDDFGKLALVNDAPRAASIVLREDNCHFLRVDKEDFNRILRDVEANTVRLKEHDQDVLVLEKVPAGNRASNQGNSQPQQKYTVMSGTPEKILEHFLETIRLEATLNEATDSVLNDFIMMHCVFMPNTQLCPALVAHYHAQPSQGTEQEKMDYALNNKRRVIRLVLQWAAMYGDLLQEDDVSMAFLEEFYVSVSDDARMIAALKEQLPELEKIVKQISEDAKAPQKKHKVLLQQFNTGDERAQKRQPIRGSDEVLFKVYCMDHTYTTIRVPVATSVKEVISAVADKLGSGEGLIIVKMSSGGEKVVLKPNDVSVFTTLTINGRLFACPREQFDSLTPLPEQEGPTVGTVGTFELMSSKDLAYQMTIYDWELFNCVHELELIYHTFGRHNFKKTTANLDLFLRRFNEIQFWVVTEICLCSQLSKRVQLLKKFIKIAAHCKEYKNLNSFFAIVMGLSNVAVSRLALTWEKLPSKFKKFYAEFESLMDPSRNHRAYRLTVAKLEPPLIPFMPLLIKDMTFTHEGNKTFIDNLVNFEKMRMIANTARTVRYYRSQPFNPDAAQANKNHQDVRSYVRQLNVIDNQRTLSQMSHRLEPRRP
# [11] = Confirmatory qHTS to identify inhibitors of SARS-CoV-2 cell entry (AID 1645844; calls by dose curve; further: potency means the concentration at half of the fitted maximal effect; nearly all actives have a fitted effect of over 45% in size); settings: SARS-CoV-2 pseudotyped particle cell entry, luciferase
# Method in brief: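 HEK293-ACE2 cells (Expi293F stably expressing human ACE2) were pretreated with compounds for 1 hr at 37C, then infected with MLV-based particles carrying Wuhan-Hu-1 spike (C-terminal 19-aa truncation). Luciferase luminescence read after 48 hr; normalized to spike PP (100%) and bald PP (0%).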
# [12] = VSVG counterscreen qHTS to identify inhibitors of SARS-CoV-2 cell entry (AID 1645847; calls by dose curve; further: potency means the concentration at half of the fitted maximal effect; nearly all actives have a fitted effect of over 65% in size); settings: VSV-G pseudotyped particle entry, luciferase
# Method in brief: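 HEK293-ACE2 cells (Expi293F stably expressing human ACE2) were pretreated with compound for 1 h at 37 °C, then infected with MLV-based VSV-G pseudotyped particles for 48 h. Luciferase luminescence was normalized to VSV-G PP and bald PP wells.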
# [13] = Primary qHTS for inhibitors of nuclear receptor binding SET domain protein 2 (NSD2) in an isogenic RCH-ACV NSD2 p.E1099K mutant (9B) (AID 1645876); further: nearly all actives have a fitted effect of over 70% in size; further: potency means the concentration at half of the fitted maximal effect
# [14] = Primary qHTS for inhibitors of nuclear receptor binding SET domain protein 2 (NSD2) in an RCH-ACV wild type WT cells (2C) (AID 1645877); further: nearly all actives have a fitted effect of over 70% in size; further: potency means the concentration at half of the fitted maximal effect
# [15] = Cytotoxicity counterscreen for inhibitors of SARS-CoV-2 cell entry (AID 1645845; calls by dose curve; further: nearly all actives have a fitted effect of over 50% in size); settings: outcome: dose series up to 57.1 µM unless noted
# Method in brief: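 Expi293F/hACE2 cells seeded overnight; cpd pin-transferred in DMSO, 1 h preincubation, + media, 48 h 37 C 5% CO2; ATPLite 1step luminescence; normalized to cells and no cells.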
smiles,measurement,setting,value
C[C@@H]1O[C@@H](O[C@H]2C[C@@H](O)[C@]3(CO)[C@@H]4C(CC[C@]3(O)C2)[C@@]2(O)CC[C@H]([C@@H]3COC(=O)C3)[C@@]2(C)C[C@H]4O)[C@H](O)[C@H](O)[C@H]1O (some centres undefined),outcome,[1],inactive
same,Potency,Papain (Carica papaya),inactive
CN(N=O)c1ccc(O)c(O)c1,outcome,[1],inactive
same,activity,[2],-69.3%
same,Potency,[3],27.3 µM (active)
same,activity,[4],-14.9%
same,activity,[5],-27.8%
CC(C)(C)c1cc(C=C(C#N)C#N)cc(C(C)(C)C)c1O,outcome,[1],inactive
same,Potency,Papain (Carica papaya),inactive
same,Potency,[6],38.8 µM (active)
same,activity,[2],-14.8%
same,"activity change, negative = inhibition",[3],-1.85%
same,activity,[4],-20.4%
same,activity,[5],-25.9%
CCCN1CCc2cc(O)cc3c2[C@H]1Cc1ccc(O)c(O)c1-3,outcome,[1],inactive
same,Potency,Papain (Carica papaya),inactive
same,activity,[2],2.74%
same,"activity change, negative = inhibition",[3],-2.35%
same,activity,[4],-21.6%
same,activity,[5],0.0057%
C[N+](C)(C)CCOC(=O)CBr,outcome,[1],inactive
same,Potency,Papain (Carica papaya),inactive
CCCN1CCC[C@@H](c2cccc(O)c2)C1,outcome,[1],inactive
same,Potency,Papain (Carica papaya),inactive
same,activity,[2],4.08%
same,"activity change, negative = inhibition",[3],1.62%
same,activity,[4],0.9%
same,activity,[5],6.74%
NC(=O)c1ccc(OCC(O)CN2CC=C(c3ccc(F)cc3)CC2)cc1 (centres undefined),outcome,[1],inactive
same,Potency,Papain (Carica papaya),inactive
Cc1cc([C@@H]2CCCN2C)on1,outcome,[1],inactive
same,Potency,Papain (Carica papaya),inactive
O=C(NC(=O)c1c(F)cccc1F)Nc1ccc(Cl)c(Oc2ncc(C(F)(F)F)cc2Cl)c1,Potency,[7],1.9 µM (active)
CNc1ccc2oc(C[C@H]3O[C@@]4(CC[C@H]3C)O[C@H]([C@H](C)C(=O)c3ccc[nH]3)[C@H](C)C[C@H]4C)nc2c1C(=O)O,outcome,[1],inactive
same,activity,[2],-3.19%
same,Potency,[3],34.3 µM (active)
same,activity,[4],-35.2%
same,activity,[5],-4.07%
NC(=O)CI,outcome,[1],inactive
same,Potency,Papain (Carica papaya),inactive
same,Potency,[6],12.3 µM (active)
same,activity,[2],-3.06%
same,"activity change, negative = inhibition",[3],0.112%
same,activity,[4],-21.3%
same,activity,[5],-8.06%
CCCSP(=O)(OCC)SCCC,Potency,[8],inactive
CCCN(CCC)[C@H]1CCc2c(F)ccc(O)c2C1,outcome,[1],inactive
same,Potency,Papain (Carica papaya),inactive
Cc1c2ccncc2c(C)c2c1[nH]c1ccccc12,outcome,[1],inactive
same,Potency,Papain (Carica papaya),inactive
C[C@]12Cc3cn4c(nc3C=C1CCC1C2CC[C@@]2(C)[C@H]1CC[C@@]2(O)C#N)nc1ccccc14 (some centres undefined),outcome,[1],inactive
same,activity,[2],-23.1%
same,Potency,[3],0.611 µM (active)
same,activity,[4],-35.3%
same,activity,[5],-11.6%
O=[N+]([O-])c1cc(O)c(O)c([N+](=O)[O-])c1,outcome,[1],inactive
same,Potency,[9],inactive
same,Potency,[10],inactive
COC(=O)N1CCN(C(=O)Cc2ccc(Cl)c(Cl)c2)C(CN2CCCC2)C1 (centres undefined),outcome,[1],inactive
same,Potency,Papain (Carica papaya),inactive
C[N+]1(C)CCN(c2ccccc2)CC1,outcome,[1],inactive
same,Potency,Papain (Carica papaya),inactive
CC(Cc1ccc(OCC(=O)O)cc1)NCC(O)c1cccc(Cl)c1 (centres undefined),outcome,[1],inactive
same,Potency,Papain (Carica papaya),inactive
O=C1C2CC=CCC2C(=O)N1SC(Cl)(Cl)Cl (centres undefined),Potency,[7],6.74 µM (active)
same,Potency,[11],15.2 µM (active)
same,Potency,[12],15.2 µM (active)
COc1cc(CCNCc2ccccc2O)c(OC)cc1C#N,Potency,[7],9.52 µM (active)
same,Potency,[13],inactive
same,Potency,[14],inactive
ClC1C(Cl)C(Cl)C(Cl)C(Cl)C1Cl (centres undefined),Potency,[7],inactive
same,outcome,[15],inactive
CN1CCC[C@@H]1Cc1c[nH]c2ccc(Nc3ncccc3[N+](=O)[O-])cc12,Potency,[7],19 µM (active)
same,Potency,Papain (Carica papaya),inactive
same,Potency,[13],inactive
same,Potency,[14],inactive
same,activity,[2],3.7%
same,"activity change, negative = inhibition",[3],2.94%
same,activity,[4],-4.11%
same,activity,[5],3.35%
CC(C)(C)c1cc(C(C)(C)C)c2c(c1)C(O)(C(F)(F)F)C(=O)O2 (centres undefined),Potency,[7],21.3 µM (active)
same,Potency,[13],inactive
same,Potency,[14],inactive
OCCCCC#Cc1cncc(OC[C@@H]2CCN2)c1,Potency,[7],inactive
same,Potency,[13],inactive
same,Potency,[14],inactive
CCNCC(O)c1cccc(O)c1 (centres undefined),Potency,[7],inactive
same,outcome,[15],inactive
Cc1cn(C[C@H](N)C(=O)O)c(=O)n(Cc2cc(-c3ccccc3)sc2C(=O)O)c1=O,Potency,[7],inactive
same,Potency,[13],inactive
same,Potency,[14],inactive
Cc1c(Cl)cccc1S(=O)(=O)Nc1nc(CC(=O)N2CCN(C)CC2)cs1,Potency,[7],21.3 µM (active)
same,Potency,[13],inactive
same,Potency,[14],inactive
COc1ccccc1CN[C@H]1C2CCN(CC2)[C@H]1C(c1ccccc1)c1ccccc1,Potency,[7],inactive
same,Potency,[13],inactive
CC(C)(C)c1cc(O)ccc1O,Potency,[7],12 µM (active)
same,Potency,[9],inactive
same,Potency,[10],inactive
CCOc1ccccc1-n1c(C(C)N2CCN(C(=O)COc3ccc(Cl)cc3)CC2)nc2ccccc2c1=O (centres undefined),Potency,[7],13.5 µM (active)
same,Potency,[11],0.0192 µM (active)
same,Potency,[12],19.2 µM (active)
same,Potency,[13],916 nM (active) and 662 nM (active)
same,Potency,[14],365 nM (active) and 372 nM (active)
CN(C)CCc1c[nH]c2ccc(CN3CCN(C)S3(=O)=O)cc12,Potency,[7],inactive
same,Potency,[13],inactive
same,Potency,[14],inactive
CC(Cc1ccccc1)NC=O (centres undefined),Potency,[7],inactive
OC1(c2ccc(Cl)cc2)c2ccccc2C2=NCCN21 (centres undefined),Potency,[7],15.1 µM (active)
C[C@@](O)(COc1ccc(C#N)cc1)C(=O)Nc1ccc(C#N)c(C(F)(F)F)c1,Potency,[7],1.51 µM (active)
same,Potency,[14],inactive
CCCCCCn1c(=O)c(C(=O)Nc2ccc(C(=O)OCCC)cc2)c(O)c2ccccc21,Potency,[7],inactive
same,outcome,[13],inactive [at 9.23 µM]
same,outcome,[14],inactive [at 9.23 µM]
